Experimental data from PubChem BioAssay (NCI).
The panel holds about 83,000 compounds, 20% with a hit somewhere; the sample as a whole holds those more often.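 For each line, cells grew in 96-well plates with the test compound present at a single concentration for 48 hours.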 Values without a mark were called inactive. The source made the active and inactive calls. How the source made its calls: active means growth percent below 10; inactive means the rest.

What was measured:
Test in all cases: NCI-60 one-dose screen, 48 h (100 = growth as untreated, 0 = no growth, -100 = all killed)
Settings in all cases: 10 µM unless noted
K-562 leukemia = test system: K-562 leukemia
MALME-3M melanoma = test system: MALME-3M melanoma
MDA-MB-231 breast = test system: MDA-MB-231 breast
RXF 393 renal = test system: RXF 393 renal
SF-268 CNS = test system: SF-268 CNS
SF-295 CNS = test system: SF-295 CNS
SF-539 CNS = test system: SF-539 CNS
UACC-257 melanoma = test system: UACC-257 melanoma
M14 melanoma = test system: M14 melanoma
HCT-15 colon = test system: HCT-15 colon
HT29 colon = test system: HT29 colon
SNB-19 CNS = test system: SNB-19 CNS
U251 CNS = test system: U251 CNS
PC-3 prostate = test system: PC-3 prostate
SK-MEL-5 melanoma = test system: SK-MEL-5 melanoma
UACC-62 melanoma = test system: UACC-62 melanoma
LOX IMVI melanoma = test system: LOX IMVI melanoma
SK-MEL-28 melanoma = test system: SK-MEL-28 melanoma
DU-145 prostate = test system: DU-145 prostate
SNB-75 CNS = test system: SNB-75 CNS

`CCN(CC)CCCNC(=O)c1ccc(N)cc1O` showed a growth (K-562 leukemia) of 12.3%, a growth (MALME-3M melanoma) of 91.2% and a growth (MDA-MB-231 breast) of 94.6%. For the same compound, the growth (RXF 393 renal) was 91.3%, the growth (SF-268 CNS) was 93.8% and the growth (SF-295 CNS) was 99.7%. The growth (SF-539 CNS) was 98.4%, the growth (UACC-257 melanoma) was 99.3% and the growth (M14 melanoma) was 94.5%. For the same compound, the growth (HCT-15 colon) was 96.1%, the growth (HT29 colon) was 103% and the growth (SNB-19 CNS) was 106%. It also gave a growth (U251 CNS) of 99%, a growth (PC-3 prostate) of 94.2% and a growth (SK-MEL-5 melanoma) of 95.4%. It also gave a growth (UACC-62 melanoma) of 97.9%, a growth (LOX IMVI melanoma) of 90.6% and a growth (SK-MEL-28 melanoma) of 100%.

In the case of `CCCCCCCCc1cc[n+](CC(=O)c2ccc(Br)cc2)cc1`, the growth (DU-145 prostate) is reported as 37%, the growth (MALME-3M melanoma) is reported as -25.4% (active) and the growth (MDA-MB-231 breast) is reported as 13.8%. The growth (RXF 393 renal) was -24% (active), the growth (SF-268 CNS) was 52.5% and the growth (SF-295 CNS) was 34%. The growth (UACC-257 melanoma) was -61.2% (active), the growth (HCT-15 colon) was 47% and the growth (HT29 colon) was -88.9% (active). The growth (SNB-75 CNS) was 50.5%, the growth (SNB-19 CNS) was 35.3% and the growth (U251 CNS) was -85.2% (active). The growth (PC-3 prostate) was 10.2%, the growth (SK-MEL-5 melanoma) was -93.5% (active) and the growth (UACC-62 melanoma) was -32.9% (active). For the same compound, the growth (LOX IMVI melanoma) was -84.8% (active) and the growth (SK-MEL-28 melanoma) was 32.9%.

`O=C(NCOC(O)C(Cl)(Cl)Cl)NCOC(O)C(Cl)(Cl)Cl` (stereo unspecified) was tested, and the growth (K-562 leukemia) was 22.2%, the growth (MALME-3M melanoma) was 99.5% and the growth (MDA-MB-231 breast) was 106%. For the same compound, the growth (RXF 393 renal) was 125%, the growth (SF-268 CNS) was 105% and the growth (SF-295 CNS) was 93.8%. It also gave a growth (SF-539 CNS) of 90.4%, a growth (UACC-257 melanoma) of 94.9% and a growth (M14 melanoma) of 100%. For the same compound, the growth (HCT-15 colon) was 95.8%, the growth (SNB-75 CNS) was 85.6% and the growth (SNB-19 CNS) was 98.4%. For the same compound, the growth (U251 CNS) was 102%, the growth (PC-3 prostate) was 95.6% and the growth (SK-MEL-5 melanoma) was 102%. It also gave a growth (UACC-62 melanoma) of 98.8% and a growth (SK-MEL-28 melanoma) of 92.8%.

`CCN(CC)CCCNC(=O)c1ccc(N)cc1` showed a growth (K-562 leukemia) of 35.8%, a growth (MALME-3M melanoma) of 94.3% and a growth (MDA-MB-231 breast) of 104%. It also gave a growth (RXF 393 renal) of 110%, a growth (SF-268 CNS) of 102% and a growth (SF-295 CNS) of 99.3%. The growth (SF-539 CNS) was 106%, the growth (UACC-257 melanoma) was 92.9% and the growth (M14 melanoma) was 98.7%. It also gave a growth (HCT-15 colon) of 101%, a growth (HT29 colon) of 100% and a growth (SNB-75 CNS) of 95.5%. It also gave a growth (SNB-19 CNS) of 102%, a growth (U251 CNS) of 101% and a growth (PC-3 prostate) of 101%. For the same compound, the growth (SK-MEL-5 melanoma) was 97.7%, the growth (UACC-62 melanoma) was 105% and the growth (LOX IMVI melanoma) was 103%. It also gave a growth (SK-MEL-28 melanoma) of 96.8%.

With `CCOC(=O)c1ccc(-c2ccc3cc(OC)ccc3c2)nc1C` the growth (DU-145 prostate) was 103%, the growth (MALME-3M melanoma) was 92.8% and the growth (MDA-MB-231 breast) was 104%. The growth (RXF 393 renal) was 116%, the growth (SF-268 CNS) was 96.4% and the growth (SF-295 CNS) was 100%. The growth (SF-539 CNS) was 98.9%, the growth (UACC-257 melanoma) was 107% and the growth (HCT-15 colon) was 99.2%. It also gave a growth (HT29 colon) of 80.2%, a growth (SNB-75 CNS) of 110% and a growth (SNB-19 CNS) of 99.6%. The growth (U251 CNS) was 104%, the growth (PC-3 prostate) was 100% and the growth (SK-MEL-5 melanoma) was 107%. For the same compound, the growth (UACC-62 melanoma) was 85.2%, the growth (LOX IMVI melanoma) was 105% and the growth (SK-MEL-28 melanoma) was 91.5%.

Work on `CCCCCCNC(=O)c1cc(NCc2cc(O)ccc2O)ccc1O` yielded a growth (DU-145 prostate) of 92.6%, a growth (MALME-3M melanoma) of 67.4% and a growth (MDA-MB-231 breast) of 45.2%. The growth (RXF 393 renal) was 37.4%, the growth (SF-268 CNS) was 53.8% and the growth (SF-295 CNS) was 95.8%. It also gave a growth (SF-539 CNS) of 11.8%, a growth (UACC-257 melanoma) of 56.1% and a growth (HCT-15 colon) of 34.6%. For the same compound, the growth (HT29 colon) was 91%, the growth (SNB-75 CNS) was 45.7% and the growth (SNB-19 CNS) was 99.7%. For the same compound, the growth (U251 CNS) was 67.3%, the growth (PC-3 prostate) was 42.6% and the growth (SK-MEL-5 melanoma) was 90%. For the same compound, the growth (UACC-62 melanoma) was 56.3%, the growth (LOX IMVI melanoma) was 67.7% and the growth (SK-MEL-28 melanoma) was 101%.

Work on `C[N+](C)(C)CCOC(OCC[N+](C)(C)C)(c1ccccc1)c1ccccc1` yielded a growth (K-562 leukemia) of 99%, a growth (MALME-3M melanoma) of 126% and a growth (MDA-MB-231 breast) of 108%. For the same compound, the growth (RXF 393 renal) was 122%, the growth (SF-295 CNS) was 117% and the growth (SF-539 CNS) was 96.6%. The growth (UACC-257 melanoma) was 103%, the growth (HCT-15 colon) was 104% and the growth (HT29 colon) was 104%. The growth (SNB-75 CNS) was 87.3%, the growth (SNB-19 CNS) was 93.9% and the growth (U251 CNS) was 104%. It also gave a growth (PC-3 prostate) of 92.7%, a growth (SK-MEL-5 melanoma) of 110% and a growth (UACC-62 melanoma) of 99.3%. The growth (LOX IMVI melanoma) was 98.6% and the growth (SK-MEL-28 melanoma) was 104%.

`O=C(Nc1ccccc1)c1sc(-c2cccc(C(F)(F)F)c2)cc1O` was tested, and the growth (DU-145 prostate) was 82.4%, the growth (MALME-3M melanoma) was 81.4% and the growth (MDA-MB-231 breast) was 91.9%. For the same compound, the growth (RXF 393 renal) was 102%, the growth (SF-268 CNS) was 82.8% and the growth (SF-295 CNS) was 82.9%. The growth (SF-539 CNS) was 42.2%, the growth (UACC-257 melanoma) was 46.9% and the growth (HCT-15 colon) was 69.5%. For the same compound, the growth (HT29 colon) was 93.7%, the growth (SNB-75 CNS) was 78.5% and the growth (SNB-19 CNS) was 69.6%. It also gave a growth (U251 CNS) of 51.6%, a growth (PC-3 prostate) of 81% and a growth (SK-MEL-5 melanoma) of 18.4%. The growth (LOX IMVI melanoma) was 86.4% and the growth (SK-MEL-28 melanoma) was 53%.
